# High-throughput results deposited in PubChem BioAssay by Buhrlage Lab, Dana-Farber Cancer Institute and Novartis Institutes for BioMedical Research (Cambridge, Mass).
# Rows were chosen to be rich in hits. Some 11% of all compounds tested hit in one or more screens of this group.
# USP17 block – inhibitors of human USP17 deubiquitinase. purified USP17, Ub-rhodamine cleavage fluorescence, 3 h. A8MUK1. 47,000 compounds, 6.5% hits. inhibition, % at 50 µM
# USP28 block – blocks human USP28 ubiquitin-rhodamine cleavage; purified USP28, Ub-rhodamine cleavage fluorescence, 30 min; Q96RU2; 47,000 compounds, 3% hits; inhibition, % at 25 µM; AID 1645857
# Target sequence (Q96RU2 whole entry, looked up): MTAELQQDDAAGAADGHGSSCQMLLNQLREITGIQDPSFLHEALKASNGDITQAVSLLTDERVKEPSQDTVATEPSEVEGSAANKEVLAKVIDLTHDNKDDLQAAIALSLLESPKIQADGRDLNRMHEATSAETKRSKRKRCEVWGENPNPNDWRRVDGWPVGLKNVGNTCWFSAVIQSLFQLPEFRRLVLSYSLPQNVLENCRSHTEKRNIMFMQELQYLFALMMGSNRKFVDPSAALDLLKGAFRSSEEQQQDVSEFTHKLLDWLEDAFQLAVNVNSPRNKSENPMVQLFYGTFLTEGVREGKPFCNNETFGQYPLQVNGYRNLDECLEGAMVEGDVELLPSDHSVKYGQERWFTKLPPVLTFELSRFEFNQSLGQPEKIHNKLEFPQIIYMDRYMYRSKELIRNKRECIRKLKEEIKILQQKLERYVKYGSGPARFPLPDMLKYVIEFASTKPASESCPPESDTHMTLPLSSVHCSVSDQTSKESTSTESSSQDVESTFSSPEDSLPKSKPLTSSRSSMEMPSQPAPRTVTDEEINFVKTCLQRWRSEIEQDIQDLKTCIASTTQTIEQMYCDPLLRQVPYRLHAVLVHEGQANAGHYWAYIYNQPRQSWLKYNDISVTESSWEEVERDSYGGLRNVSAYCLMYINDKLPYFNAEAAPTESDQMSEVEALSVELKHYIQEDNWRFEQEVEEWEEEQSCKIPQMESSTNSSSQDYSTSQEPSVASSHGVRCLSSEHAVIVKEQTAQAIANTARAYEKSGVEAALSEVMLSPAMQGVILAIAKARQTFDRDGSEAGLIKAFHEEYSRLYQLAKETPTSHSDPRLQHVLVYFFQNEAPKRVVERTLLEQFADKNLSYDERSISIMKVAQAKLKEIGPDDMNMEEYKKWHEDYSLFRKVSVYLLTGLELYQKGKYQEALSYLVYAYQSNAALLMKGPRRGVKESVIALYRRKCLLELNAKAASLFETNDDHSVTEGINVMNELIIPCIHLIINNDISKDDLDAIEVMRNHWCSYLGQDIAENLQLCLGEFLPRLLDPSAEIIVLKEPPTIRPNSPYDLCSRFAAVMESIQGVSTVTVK
# OTUD3 block – blocks human OTUD3 ubiquitin-rhodamine cleavage; Q5T2D3; purified OTUD3, Ub-rhodamine fluorescence, 2 h; inhibition, % at 25 µM; 47,000 compounds, 0.7% hits
# USP30 inh – inhibitors of human USP30 deubiquitinase. purified USP30, Ub-rhodamine cleavage fluorescence. inhibition, % at 25 µM. 47,000 compounds, 5.3% hits
# Active calls of the source: *; i = inactive; nt = no result given. Cut-off read from the data, not from the text of the source: active = inhibition above about 30%; inactive = the rest.
SMILES,USP17 block,USP28 block,OTUD3 block,USP30 inh
COc1cccc(-c2ccnc3[nH]c(=O)[nH]c(=O)c23)c1,73.9*,18.2,1.0,63.1*
COc1ccc(NC(=O)COc2ccccc2-c2nnc(-c3ccccc3)o2)cc1,35.3*,8.3,4.2,32.6*
O=C(Nc1ccncc1NC(=O)c1cccc(C(F)(F)F)c1)c1cccc(C(F)(F)F)c1,16.7,-3.8,-1.3,6.0
CC(=O)CSc1nnc(-c2cnn(-c3ccccc3)c2N)o1,-9.2,-1.6,-0.2,0.6
Cc1n[nH]c(C)c1CC(=O)NCc1nnc(-c2nccc3ccccc23)o1,39.7*,12.7,10.0,34.1*
CN(C)C(=O)N1CCC2(CC1)CN(Cc1ccccc1)C(=O)CO2,-8.4,-11.1,-2.9,-4.5
Cc1cc2cc(CNC(=O)Cc3ccc([N+](=O)[O-])cc3)ccc2[nH]1,37.5*,16.5,9.7,21.3
O=C(Nc1cnc(N2CCCC2)nc1)c1cccnc1,-10.3,1.3,-4.5,-8.8
COc1ccc(Cl)cc1N(C)C(=O)c1noc2c1CCc1sccc1-2,20.5,22.7,17.8,33.8*
O=c1ccc(-c2noc(-c3ccc4cc[nH]c4c3)n2)c[nH]1,58.8*,11.3,-20.4,-272.5
COc1cc(OC)cc(C(=O)Nc2cnc(-c3ccccc3)nc2)c1,52.0*,13.8,23.3,17.4
CSc1cccc(C(=O)Nc2sc3c(c2C(N)=O)CCC(C)C3)c1 (centres undefined),5.8,-3.6,-4.4,2.5
Cc1cccc(NC(=O)c2noc3c2CCCC3)n1,4.1,nt,2.5,nt
O=C(Cc1ccccc1)c1ccc(Br)s1,25.0,34.5*,14.9,8.7
COc1ccc(S(=O)(=O)Nc2ccc3nc(NC(C)=O)sc3c2)cc1OC,0.3,-3.7,-8.7,-8.7
COc1ccccc1OC(C)C(=O)Nc1ccc2nsnc2c1 (centres undefined),31.7*,22.2,17.1,24.6
O=C(O)c1ccc(CN2CCc3ccccc3C2)o1,-10.5,-9.1,-24.2,-40.5
Cc1ccc2c(c1)NC(CCC(=O)NCCc1ccc(Cl)cc1)=NS2(=O)=O,59.0*,26.9,15.0,59.1*
COc1ccccc1NC(=O)c1nn(-c2cccc(F)c2)c(OC)cc1=O,46.1*,18.4,9.4,75.8*
CC1(C)SC([C@@H](O)[C@H](O)[C@H](O)CO)N[C@H]1C(=O)O (some centres undefined),-4.1,6.3,6.7,15.8
COc1ccccc1C(=O)Nc1cc(-c2ccc(F)c(F)c2)no1,33.4*,8.7,9.6,44.0*
COc1ccc(CNC(=O)CSc2ncc3c(n2)-c2ccc(Cl)cc2N(C)S3(=O)=O)cc1,-1.4,-7.4,-4.1,5.2
Cc1ccccc1-c1nc2c3c(C)c(C)n(-c4cccnc4)c3ncn2n1,3.1,9.3,5.9,10.2
COc1ccc(-c2cc(C(=O)NCCC3=CCCCC3)nn2C2CCS(=O)(=O)C2)cc1 (centres undefined),27.2,43.4*,9.8,16.8
CC1(CCC(=O)O)OCCc2c1sc1ccccc21 (centres undefined),3.6,-0.3,-0.1,2.1
SMILES,USP17 block,USP28 block,OTUD3 block,USP30 inh
O=C(Cn1c(=O)[nH]c2ccccc2c1=O)N[C@H](Cc1c[nH]c2ccccc12)C(=O)O,-16.6,-7.4,-17.7,-42.8
Cc1cccc(NC(=O)CCN2C(=O)c3cccnc3Sc3ccccc32)c1C,nt,5.0,5.4,14.9
CN(Cc1ccccc1F)C(=O)c1nc(-c2ccccc2)n(-c2ccccc2)n1,24.7,21.0,22.1,46.8*
COC(=O)c1ccc2c(=O)n(CCCCCC(=O)NCCc3ccc(S(N)(=O)=O)cc3)c(=O)[nH]c2c1,27.0,85.6*,20.9,88.4*
O=C(Nc1ccc2c(c1)OCCO2)C1CCN(C(=O)c2cc(-c3cccnc3)n[nH]2)CC1,-3.2,52.7*,-3.9,6.0
COc1ccc(-c2cc(C(=O)NC3CC3)nn2C2CCS(=O)(=O)C2)cc1 (centres undefined),5.7,0.0,4.3,16.8
CCOc1ccc(-c2ccc3nnc(SCC(=O)Nc4ccc(F)cc4)n3n2)cc1,nt,-4.1,-3.8,33.2*
CCc1ccc(NC(=O)COC(=O)Cn2cnc3ccccc32)cc1,0.1,32.2*,0.9,-0.5
CC(/C=C/C=C(\C)[C@H](O)[C@H](C)C(=O)O[C@@H]1C[C@@H](C)C=C2C=C[C@]3(C)O[C@H](O)CC(=O)[C@@]3(C)C21)=C\C=C\C(=O)O (some centres undefined),-120.3,-139.6,-99.8,-385.1
CC(C)N1C(=O)Cc2ccccc2C1C(=O)NCc1cccc(F)c1 (centres undefined),1.6,-0.8,0.1,-7.3
Cn1ncc2c(Nc3ccc(Cl)cc3)nc(NCCc3ccccc3)nc21,36.5*,5.6,-6.6,41.5*
O=C(Cn1cccc(S(=O)(=O)N2CCCCCC2)c1=O)Nc1ccc(F)cc1,42.0*,-18.1,-71.9,5.4
O=C1C=C[C@]23Oc4ccc(O)c5c4[C@](Oc4cccc1c42)(O3)C1OC1[C@@H]5O (some centres undefined),44.8*,6.1,0.9,-51.3
Cn1c(=O)c(C2CCCCC2O)nc2c(OCc3ccccc3)nc(N)nc21 (centres undefined),41.7*,-9.7,4.7,-45.7
CCc1nc(SCc2cccc(F)c2)c2oc3ccccc3c2n1,52.7*,19.6,24.2,46.7*
CCn1c(=O)c2sccc2n2c(CCC(=O)NC3CCCCCC3)nnc12,13.3,11.2,18.0,29.0
COc1cccc(-c2cc(C(=O)N3CC(c4nc5ccccc5[nH]4)C3)[nH]n2)c1,26.4,32.6*,9.2,8.2
Cc1nn(C)c2c1[C@@H](c1ccc(F)cc1)[C@H](NC(=O)c1ccccc1)C(=O)N2,8.1,80.5*,12.9,13.5
Cc1ccc2nc(N3CCc4ccccc4C3)c3nncn3c2c1,58.9*,33.6*,20.5,27.2
C/C=C/C=C/[C@@H]1Cc2cc(O)cc(O)c2O1,96.7*,91.4*,87.0*,81.8*
O=C(COc1ccccc1)NCc1csc(-c2ccccc2)n1,44.2*,10.5,12.4,31.0*
Cc1ccccc1OCC(=O)N1CCN(S(=O)(=O)c2ccc3c(c2)OCCCO3)CC1,8.2,21.5,9.3,37.8*
Cc1sc2nc(C(C)C)n(C3CCCN(CC(N)=O)C3)c(=O)c2c1C (centres undefined),-7.7,-9.1,-9.9,-17.1
O=S(=O)(c1ccc(Cl)cc1)N1CCN(Cc2nnnn2-c2ccc(F)cc2)CC1,-8.5,-1.2,-4.8,0.4
Cc1cc(C(=O)N2CCc3nc(C(=O)NCC(C)C)sc3CC2)no1,0.0,-7.4,-13.4,-8.1
SMILES,USP17 block,USP28 block,OTUD3 block,USP30 inh
COc1ccc(Cc2nnc(NC(C)c3ccccc3)[nH]c2=O)cc1 (centres undefined),14.5,11.4,9.7,27.0
O=C(c1ccc(F)c(F)c1)N1CC(C(=O)N2CCN(c3ncccn3)CC2)C1,-8.7,-1.4,-6.3,-8.7
Cc1ccc(S(=O)(=O)CCc2nc(-c3ccc(N4CCC(C)CC4)cc3)no2)cc1,nt,6.5,-0.1,45.0*
COc1ccc(C(=O)Nc2cc(-c3ccccn3)no2)c(OC)c1,32.8*,4.9,9.7,9.7
CCCn1c(=O)c2nscc2n(CC(=O)NCc2ccccc2)c1=O,-9.8,-5.0,-9.8,-11.9
Cn1ccnc1CN1C(=O)CO[C@H]2CN(Cc3ccc(C(F)(F)F)cc3)C[C@H]21,-9.2,-6.9,-5.5,-7.8
O=C(Nc1nnc(-c2ccc(Br)cc2)o1)C(c1ccccc1)c1ccccc1,6.3,12.2,12.1,17.4
